Several values for one entry are separate records, joined by “and”; a condition that tells them apart may be missing. Equal values may be shown once. The panel holds about 83,000 compounds, 20% with a hit somewhere; the sample as a whole holds those more often.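 Values shown are percent growth following 48 h exposure of cells in 96-well plates to a single concentration of compound; below 10 was considered active.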 Activity calls are given as the source filed them.
test system: HS 578T breast; assay: NCI-60 one-dose screen, 48 h (100 = growth as untreated, 0 = no growth, -100 = all killed); conditions: 10 µM unless noted
Procedure: Growth inhibition of the HS 578T human tumor cell line is measured as a screen for anti-cancer activity. Cells are grown in 96 well plates and exposed to the test compound for 48 hours. Compounds are tested at a single concentration, which is 10^-5 M for most compounds. The reported endpoint is percent growth (GI% or GIPRCNT), where numbers from 0 - 100% represent growth inhibition, and numbers from -100% - 0 represent cell death. For example, a value of 40 represents 60% growth inhibition. A value of 0 means no net growth occurred over the course of the experiment. A value of -40 indicates 40% of cells at the beginning of the experiment died by the end of the experiment. A value of -100 means all cells are dead at the end of the experiment.
NCI-60 Human Tumor Cell Lines Screen was performed using the standard one-dose NCI protocol, which is described in more detail at https://dtp.cancer.gov/discovery_development/nci-60/default.htm.
Compounds with GIPRCNT values below 10 were considered active. Activity score was based on GIPRCNT using the following formula: […]
Score is 0 for GIPRCNT values of 100 or above, 50 for GIPRCNT values of 0, and 100 for GIPRCNT values of -100.

Row | Compound | growth
1 | CC1OS(=O)OC1C (stereo not given) | 98.3% (inactive)
2 | N#CC1c2ccccc2C=CN1C(=O)c1ccccc1 (stereo not given) | 94.2% (inactive) and 150% (inactive)
3 | CCC(C)NC(=O)c1ccccc1C (stereo not given) | 96.8% (inactive)
4 | Cc1c(Cl)cc(Cl)c(N)c1Cl | 95.3% (inactive)
5 | CCOC(=O)c1ccc(N2C(=O)C(Cl)(c3ccccc3)C2c2ccco2)cc1 (stereo not given) | 69.6% (inactive)
6 | Clc1ccc2sc(-c3ccccc3)nc2c1 | 68.7% (inactive)
7 | C/C=C(/C(=O)NC(N)=O)C(C)C | 107% (inactive)
8 | N#Cc1ccc(/C=C/C(=O)c2ccccc2)cc1 | 128% (inactive) and 102% (inactive)
9 | CNc1ccc(O)cc1 | 115% (inactive) and 142% (inactive)
10 | Nc1c(Cl)cc2c(c1Br)C(=O)c1ccccc1C2=O | 98% (inactive)
11 | CC1=CC(=O)C=CC1=Nc1ccc(N(C)C)cc1 | 109% (inactive)
12 | N#CC(=S)Nc1ccc(Cl)c(Cl)c1 | -7.34% (active)
13 | O=[N+]([O-])c1cccc(N=Cc2ccccc2)c1 | 110% (inactive)
14 | O=C(NC(CSSCC(NC(=O)OCc1ccccc1)C(=O)O)C(=O)O)OCc1ccccc1 (stereo not given) | 99.9% (inactive) and 104% (inactive)
15 | Cc1cc(=NO)cc(C)n1O | 103% (inactive)
16 | CCOP(C)(=O)/C(Cc1ccc(OC)c(OC)c1)=N\O (stereo not given) | 94.9% (inactive)
17 | Cn1c(N)c(N=O)c(=O)n(C)c1=O | 112% (inactive) and 94.4% (inactive)
18 | CCOC(=O)NC(N)=O | 102% (inactive) and 107% (inactive)
19 | CCCCCCC(C)CC1=C(O)c2ccccc2C(=O)C1=O (stereo not given) | 75.3% (inactive)
20 | CC(=O)Oc1cc(C)c(OC(C)=O)c(C)c1C | 91.1% (inactive)

Row | Compound | growth
21 | CCOCCC(=O)O | 98.7% (inactive)
22 | ON=C(C1CCCCC1)C1CCCCC1 | 101% (inactive)
23 | N#Cc1c[nH]n2ccnc12 | 117% (inactive)
24 | COc1cc([C@@H]2c3cc4c(cc3[C@H](O)[C@H]3COC(=O)[C@@H]23)OCO4)cc(OC)c1OC | -47.7% (active)
25 | Cn1c(-c2ccccc2)cc(=O)cc1-c1ccccc1 | 105% (inactive)
26 | O=C(O)c1ccc2c3ccc(C(=O)O)c4c(C(=O)O)ccc(c5ccc(C(=O)O)c1c25)c43 | 107% (inactive)
27 | CCN(C)c1ccccc1 | 96.2% (inactive)
28 | Cc1cc(O)c(C(C)C)cc1N=O | 104% (inactive) and 114% (inactive)
29 | CC1CCC(=O)N1c1ccc(N)cc1 (stereo not given) | 108% (inactive)
30 | Cc1ccc(C(=O)c2ccc(C)cc2)cc1 | 101% (inactive)
31 | COC(=O)CCOc1ccccc1 | 195% (inactive)
32 | Cc1cnc(N)s1 | 89.4% (inactive)
33 | CN1C2C=CC(=O)C1C1C(=O)N(c3ccccc3)C(=O)C12 (stereo not given) | 77.5% (inactive)
34 | O=C1c2cccnc2-c2ncccc21 | 89.5% [100 µM] (inactive)
35 | O=c1[nH]c(=S)[nH]n1C(=S)n1[nH]c(=S)[nH]c1=O | 98.5% (inactive)
36 | Cc1onc(-c2c(F)cccc2Cl)c1-c1ncc(-c2ccc(Cl)cc2)o1 | 84.8% (inactive) and 57.3% (inactive)
37 | O=C(O)c1cccc(Br)c1 | 124% (inactive) and 101% (inactive)
38 | CCOC(C)=N | 150% (inactive)
39 | CCOP(=O)(OCC)/C(C#N)=C/c1c(C)[nH]c2ccccc12 | 90.8% (inactive)
40 | CCCCOC1NC(=O)NC(=O)C1(F)C(=O)OCC (stereo not given) | 101% (inactive) and 115% (inactive)

Source: PubChem BioAssay (NCI)
